Screens from PubChem.
Most compounds without a hit are left out; they make up all but 10% or so of the library.
GPT2 inh – inhibitors of human GPT2 alanine aminotransferase; AID 1671188; Recombinant GPT2, coupled pyruvate oxidase/HRP Amplex Red fluorescence; 0.25% of 100,000 active; Potency, µM (series often up to 57.7 µM), most hits filed as inhibitors; Q8TD30; note: nearly all actives have a fitted effect of over 60% in size
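GPT2 10ng/uL, a-KG 250uM, L-Ala 2mM, HEPES pH7.5 + 0.0001% Tween; 30 min RT. Then Amplex mix (PO/HRP/ThPP), 30 min RT dark, fluorescence. AOA 50uM used as positive control.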
HEK cytotox – HEK 293 cell cytotoxicity; 6.6% of 94,000 active; HEK 293 viability, ATP luminescence (CellTiter-Glo), 48-72 h; Potency, µM (series often up to 115 µM), actives largely listed as inhibitors; AID 1345083; note: nearly all actives have a fitted effect of over 60% in size
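Pintool-delivered compounds were incubated with HEK 293 cells (250 cells/well) at 37 degree Celsius for 48 or 72 hr. ATP-dependent luminescence (CellTiter-Glo) then reported remaining viable cells.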
3T3 cytotox – NIH 3T3 cell cytotoxicity | NIH 3T3 viability, CellTiter-Glo ATP luminescence, 48-72 h | Potency, µM (series often up to 96.7 µM), usual class: inhibitors | 4.3% of 94,000 active | AID 1345082; note: nearly all actives have a fitted effect of over 55% in size
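Luminescent ATP readout (CellTiter-Glo, 10 min RT) after 48 or 72 hr compound exposure of NIH 3T3 cells seeded at 400 cells/well in 1536-well format; quantitative HTS.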
FLuc inh – Photinus pyralis luciferase inhibition | 2.5% of 76,000 active | purified P. pyralis luciferase, luminescence, biochemical | Potency, µM (titrated, usually from 115 µM), usual class: inhibitors | P08659; note: nearly all actives have a fitted effect of over 65% in size
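FLuc 10nM, D-luciferin 10uM, ATP 10uM, Mg acetate 10mM, Tris acetate pH 7.5, Tween/BSA; cpd qHTS; enzyme added last; CCD luminescence.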
NPR1 antag – human Npr1 receptor antagonism. HEK293 hNpr1 GloSensor cGMP, ANP-stimulated luminescence. Potency, µM (series often up to 46.3 µM), actives largely listed as inhibitors. 1.6% of 76,000 active. AID 1347048; calls by dose curve; note: nearly all actives have a fitted effect of over 60% in size
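Compound pre-incubated 30 min at room temperature on GloSensor-loaded HEK293 cells stably carrying hNpr1 and the pGS-40F cGMP biosensor. Stimulation uses hNppA at 0.1 nM final; luminescence is taken at baseline and 20 min post-agonist.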
A number is an active result; – = inactive; ? = inconclusive; · = no result shown. Unless noted, calls come from the whole dose curve; as a rule, active = well fitted curve in the direction sought with a large enough effect; inconclusive = small, poorly fitted or top-dose-only effect, or another doubt; inactive = no such curve, though single readings can be large; an effect the other way counts as inactive or inconclusive.

SMILES	GPT2 inh	HEK cytotox	3T3 cytotox	FLuc inh	NPR1 antag
Cc1nn2c(c1-c1ccccc1OCc1ccccc1)N(Cc1cccc(O)c1)CCC2	–	28µM	25µM	–	?
O=C1N2CCCC2CN1C1CCN(Cc2ccc(OC(F)(F)F)cc2)CC1 (stereo unspecified)	?	40µM	?	–	?
CCOC(=O)C1CCCN(C(=O)c2ccc3oc(-c4ccncc4Cl)nc3c2)C1 (stereo unspecified)	–	?	?	·	·
Fc1ccc(OC2CN(Cc3cccc4ccccc34)C2)c(F)c1	–	?	–	·	·
CC(C)C[C@@H]1N[C@H](C(=O)O)Cc2cn(Cc3ccncc3)c3cccc1c23	–	–	–	–	–
O=C(NC1CCN(c2ccnc3ccnn23)CC1)c1ccccc1Cl	–	–	?	·	·
COc1ccccc1NC(=O)c1cc(-c2ccccc2C(F)(F)F)nc2c1cnn2C	·	45µM	?	·	·
N#Cc1cccc(-c2nc(-c3cccnc3)no2)c1	–	·	·	·	·
O=C(Nc1cc(-c2ccccn2)nn1-c1ccccc1)c1cccc(Cl)c1	–	?	?	·	·
Cc1ccc(-c2cc3c(=O)n(CCNC(=O)c4ccc(Cl)cc4)ccn3n2)c(C)c1	–	39.8µM	?	–	–
COc1ncccc1-c1cc(-c2ccncc2)c2cncn2c1	–	?	28µM	–	–
CC1(C)CN(C(=O)COc2ccccc2)CC(=O)N(Cc2ccccc2)C1	·	–	?	·	·
O=C(NCc1ccccc1)c1ccc2nnc(-c3cccnc3)n2c1	–	–	–	·	·
COc1ccc(NC(=O)CCC2CCCN(C(=O)c3ccccc3SC)C2)cc1Cl (stereo unspecified)	–	?	?	?	13µM
Cc1ccc(C2Cn3nnc(C(=O)N4CCC(C(=O)NC5CCC(C)CC5)CC4)c3CO2)cc1 (stereo unspecified)	–	–	–	28µM	–
O=C(Cc1ccc(F)cc1)Nc1cc(-c2ccncc2)nn1-c1ccccc1	–	?	?	·	·
FC(F)(F)c1ccccc1-c1cc(-c2cccnc2)c2cncn2c1	–	63.1µM	44.7µM	–	–
COc1cccc(C(=O)NC2CCCN(c3ccnc4ccnn34)C2)c1 (stereo unspecified)	–	?	?	·	·
Cn1ncc2c(C(=O)NC3CCC3)cc(-c3ccc(C(F)(F)F)cc3)nc21	·	39.8µM	35.5µM	·	·
C#CCNC(=O)C1CCCN1C(=O)c1cccc(-c2cccc(OC)c2)c1 (stereo unspecified)	–	?	?	·	·
Cc1ccc(C2Cn3nnc(C(=O)N4CCC(C(=O)NCc5ccccc5Cl)CC4)c3CO2)cc1 (stereo unspecified)	–	–	–	?	–
COc1cc(Nc2nc(-c3ccccc3)no2)cc(OC)c1OC	–	?	?	31.6µM	–
O=C(NCCc1ccc(Cl)cc1)c1cn2cc(-c3ccc(F)cc3)sc2n1	–	?	?	·	·
CN(c1cc(=O)c2ccnc(-c3cncnc3)c2o1)C1CCOCC1	–	–	79µM	–	–
O=S(=O)(c1cc(F)cc(F)c1)N1CCCC(Cn2c(C3CC3)nc3cccnc32)C1 (stereo unspecified)	–	?	40µM	–	–
SMILES	GPT2 inh	HEK cytotox	3T3 cytotox	FLuc inh	NPR1 antag
CCCCNC(=O)CC(c1cccc(OC)c1)c1c[nH]c2ccccc12 (stereo unspecified)	–	79.4µM	?	–	–
COc1ccc(CNC(=O)c2nc(-c3ccccc3OC)cc3c2ccn3C)cc1OC	–	?	–	–	–
O=C(c1ccco1)N1CC[C@@H]2COCCN(Cc3ccccc3)[C@@H]2C1	–	–	–	–	–
O=C(c1cccnc1)N1CCC2(CC1)CC(CCOc1ccncc1)CCO2 (stereo unspecified)	–	?	–	·	·
O=C(NCC1CN(CC2CC2)CC12CN(c1ccccc1)C2)c1ccccc1 (stereo unspecified)	–	?	89.1µM	–	–
O=C(NC1CCCCCC1)C1CCN(c2cc(C(F)(F)F)ncn2)CC1	–	–	–	–	?
Cc1cc2c(-c3cccc(OC(C)C)c3)nc(-c3c(C)noc3C)cc2[nH]1	–	28µM	50µM	–	–
Cc1noc([C@H]2CCN(S(=O)(=O)Cc3ccccc3)C[C@H]2NC(=O)C2CC2)n1	–	–	–	·	·
O=C1NC(=NC2CCCCC2)C2(CCN(Cc3ccc(F)cc3)C2)N1c1cc(F)cc(F)c1 (stereo unspecified)	–	?	31.6µM	·	·
O=C(NCCc1ccc(F)cc1)C1CCCCN1Cc1ccc(-c2cccs2)cc1 (stereo unspecified)	–	22µM	?	·	·
COCCN1C[C@H]2COc3ccccc3[C@H]2N(C(=O)CC(C)(C)C)CCC1=O	·	?	–	·	·
COc1ccc(Nc2ccnc(N3CCN(C(=O)Nc4ccccc4)CC3)n2)cc1	–	25.1µM	?	·	·
O=C(NCc1ccccc1Cl)C1CN(C2CCCC2)C(=O)N1 (stereo unspecified)	–	–	?	·	·
CC(C)NC(=O)N1CC[C@H](n2c(=O)n(C)c3cccnc32)C1	–	–	–	·	·
NC(N)=NC(=O)c1cnn(-c2cccc3ncccc23)c1C1CC1	–	·	·	·	·
